40 compounds from the supplement of paper PMC6288085 can be followed below.

Structures can show the parent of a compound that is named as a salt. ± gives the uncertainty stated by the source.

The subject of this assay is Caenorhabditis elegans N2. Kind of assay: food intake (mean delta OD600 / animal over 72 h) with 50 uM loxapine co-treatment (OD600 units per animal); higher = more food eaten (less suppression of loxapine-induced hyperphagia). The conditions noted are these: first compound 33 µM, loxapine concentration 50 µM. How it is done: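 C. elegans N2 adults (FUDR-sterilised, day 1) in 96-well plates fed gamma-irradiated bacteria. Each library drug (MedChemExpress FDA-approved library) at 33 uM was combined with loxapine at 50 uM. Food intake was measured as bacterial clearance: the change in OD600 from day 1 to 72 h, normalised per animal (mean over 14-21 wells of about 10-12 worms). Drugs flagged for bacterial lysis or sickness were excluded by the authors.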
In the case of `Cc1ncc([N+](=O)[O-])n1CC(C)O` (stereo not given) [secnidazole] + CN1CCN(C2=Nc3ccccc3Oc3ccc(Cl)cc32)CC1 [loxapine], the food intake is 0.0205 ± 0.0035.

Take `C[C@H](Cn1cnc2c(N)ncnc21)OCP(=O)(O)O` [tenofovir] + CN1CCN(C2=Nc3ccccc3Oc3ccc(Cl)cc32)CC1 [loxapine]: the food intake came out at 0.0219 ± 0.0044. The same measure for `CCOC(=O)[C@H](CCc1ccccc1)N[C@@H](C)C(=O)N1Cc2ccccc2C[C@H]1C(=O)O` [quinapril (hydrochloride)] + CN1CCN(C2=Nc3ccccc3Oc3ccc(Cl)cc32)CC1 [loxapine]: 0.0212 ± 0.003; for `CCCS(=O)(=O)Nc1ccc(F)c(C(=O)c2c[nH]c3ncc(-c4ccc(Cl)cc4)cc23)c1F` [vemurafenib] + CN1CCN(C2=Nc3ccccc3Oc3ccc(Cl)cc32)CC1 [loxapine]: 0.012 ± 0.0047. The same measure for `C[N+]1(C)CCC(=C(c2ccccc2)c2ccccc2)CC1` [diphenmanil (methylsulfate)] + CN1CCN(C2=Nc3ccccc3Oc3ccc(Cl)cc32)CC1 [loxapine]: 0.0235 ± 0.0021; for `CC[C@H]1OC(=O)[C@H](C)[C@@H](O[C@H]2C[C@@](C)(OC)[C@@H](O)[C@H](C)O2)[C@H](C)[C@@H](O[C@@H]2O[C@H](C)C[C@H](N(C)C)[C@H]2O)[C@](C)(O)C[C@@H](C)[C@@H]2N[C@@H](COCCOC)O[C@H]([C@H]2C)[C@]1(C)O` [dirithromycin] + CN1CCN(C2=Nc3ccccc3Oc3ccc(Cl)cc32)CC1 [loxapine]: 0.0208 ± 0.0079. With `CC(C(=O)O)c1ccc2c(c1)CC(=O)c1ccccc1S2` (stereo not given) [zaltoprofen] + CN1CCN(C2=Nc3ccccc3Oc3ccc(Cl)cc32)CC1 [loxapine] the figure was 0.0216 ± 0.0032. Regarding `COc1ccc(C(=O)NCc2ccc(OCCN(C)C)cc2)cc1OC` [itopride (hydrochloride)] + CN1CCN(C2=Nc3ccccc3Oc3ccc(Cl)cc32)CC1 [loxapine], the food intake was 0.0294 ± 0.033.

Take `O=C1CC2(CCCC2)CC(=O)N1CCCCN1CCN(c2ncccn2)CC1` [buspirone (hydrochloride)] + CN1CCN(C2=Nc3ccccc3Oc3ccc(Cl)cc32)CC1 [loxapine]: the food intake amounted to 0.0245 ± 0.0044. Take `O=C1CCc2cc(OCCCCc3nnnn3C3CCCCC3)ccc2N1` [cilostazol] + CN1CCN(C2=Nc3ccccc3Oc3ccc(Cl)cc32)CC1 [loxapine]: the food intake was 0.0227 ± 0.0031.

On to `CO/N=C(\C(=O)N[C@@H]1C(=O)N2C(C(=O)O)=C(CSc3nc(=O)c(O)nn3C)CS[C@H]12)c1csc(N)n1` [ceftriaxone (sodium salt)] + CN1CCN(C2=Nc3ccccc3Oc3ccc(Cl)cc32)CC1 [loxapine], for which the food intake turned out to be 0.0251 ± 0.0082. The same measure for `CC(=O)NC(Cc1ccccc1)C(=O)O` (racemic) [N-acetyl DL-phenylalanine] + CN1CCN(C2=Nc3ccccc3Oc3ccc(Cl)cc32)CC1 [loxapine]: 0.0223 ± 0.0049; for `Cc1ccc(Nc2nccc(N(C)c3ccc4c(C)n(C)nc4c3)n2)cc1S(N)(=O)=O` [pazopanib (hydrochloride)] + CN1CCN(C2=Nc3ccccc3Oc3ccc(Cl)cc32)CC1 [loxapine]: 0.0206 ± 0.0053; for `NC(=O)c1cnccn1` [pyrazinamide] + CN1CCN(C2=Nc3ccccc3Oc3ccc(Cl)cc32)CC1 [loxapine]: 0.0222 ± 0.0034. In the case of `CC1=C(C)C(=O)C(C(CCCCCC(=O)O)c2ccccc2)=C(C)C1=O` (stereo not given) [seratrodast] + CN1CCN(C2=Nc3ccccc3Oc3ccc(Cl)cc32)CC1 [loxapine], the food intake was determined as 0.0265 ± 0.0088. The same measure for `COc1cc(OC)c(C(=O)CCCN2CCCC2)c(OC)c1` [buflomedil (hydrochloride)] + CN1CCN(C2=Nc3ccccc3Oc3ccc(Cl)cc32)CC1 [loxapine]: 0.0222 ± 0.0028; for `NC(=O)c1ncn([C@@H]2O[C@H](CO)[C@@H](O)[C@H]2O)n1` [ribavirin] + CN1CCN(C2=Nc3ccccc3Oc3ccc(Cl)cc32)CC1 [loxapine]: 0.0212 ± 0.0037; for `CCOC(=O)C(C)(C)Oc1ccc(Cl)cc1` [clofibrate] + CN1CCN(C2=Nc3ccccc3Oc3ccc(Cl)cc32)CC1 [loxapine]: 0.0218 ± 0.0033.

Regarding `CCOc1ccc(NC(C)=O)cc1` [phenacetin] + CN1CCN(C2=Nc3ccccc3Oc3ccc(Cl)cc32)CC1 [loxapine], the food intake came out at 0.0226 ± 0.0036. The same measure for `CC(C)NCC(O)COc1ccc(CCOCC2CC2)cc1` (stereo not given) [betaxolol] + CN1CCN(C2=Nc3ccccc3Oc3ccc(Cl)cc32)CC1 [loxapine]: 0.0265 ± 0.0022; for `CC[C@@H]([C@H](C)O)n1ncn(-c2ccc(N3CCN(c4ccc(OC[C@@H]5CO[C@@](Cn6cncn6)(c6ccc(F)cc6F)C5)cc4)CC3)cc2)c1=O` [Posaconazole] + CN1CCN(C2=Nc3ccccc3Oc3ccc(Cl)cc32)CC1 [loxapine]: 0.023 ± 0.0056. The same measure for `CC(C)C(=O)c1c(C(C)C)nn2ccccc12` [ibudilast] + CN1CCN(C2=Nc3ccccc3Oc3ccc(Cl)cc32)CC1 [loxapine]: 0.0243 ± 0.0046. With `CN1CCC[C@H]1c1cccnc1` [L-nicotine] + CN1CCN(C2=Nc3ccccc3Oc3ccc(Cl)cc32)CC1 [loxapine] the figure was 0.0212 ± 0.0058; with `COc1ccc2[nH]c([S@@+]([O-])Cc3ncc(C)c(OC)c3C)nc2c1` [Esomeprazole (magnesium trihydrate)] + CN1CCN(C2=Nc3ccccc3Oc3ccc(Cl)cc32)CC1 [loxapine], 0.0226 ± 0.0041. On to `O=C(c1ccccc1)c1ccc2n1CCC2C(=O)O` (stereo not given) [ketorolac (romethamine salt)] + CN1CCN(C2=Nc3ccccc3Oc3ccc(Cl)cc32)CC1 [loxapine], for which the food intake was 0.0225 ± 0.0034. In the case of `CC(C)NCC(O)COc1ccc(CCOCC2CC2)cc1` (stereo not given) [betaxolol (hydrochloride)] + CN1CCN(C2=Nc3ccccc3Oc3ccc(Cl)cc32)CC1 [loxapine], the food intake was 0.025 ± 0.003. With `CC(CCc1ccccc1)NCC(O)c1ccc(O)c(C(N)=O)c1` (stereo not given) [labetalol (hydrochloride)] + CN1CCN(C2=Nc3ccccc3Oc3ccc(Cl)cc32)CC1 [loxapine] the figure was 0.0213 ± 0.0075. As to `S=c1nc[nH]c2nc[nH]c12` [6-Mercaptopurine] + CN1CCN(C2=Nc3ccccc3Oc3ccc(Cl)cc32)CC1 [loxapine], the food intake amounted to 0.0218 ± 0.0028. With `CO/N=C1\CN(c2nc3c(cc2F)c(=O)c(C(=O)O)cn3C2CC2)CC1CN` (stereo not given) [gemifloxacin (mesylate)] + CN1CCN(C2=Nc3ccccc3Oc3ccc(Cl)cc32)CC1 [loxapine] the figure was 0.023 ± 0.0032; with `Cc1ccc(C)c(OCCCC(C)(C)C(=O)O)c1` [Gemfibrozil] + CN1CCN(C2=Nc3ccccc3Oc3ccc(Cl)cc32)CC1 [loxapine], 0.0247 ± 0.0069; with `C[C@]12CC[C@@H]3c4ccc(O)cc4CC[C@H]3[C@@H]1CC[C@@H]2OC(=O)CCC1CCCC1` [estradiol (cypionate)] + CN1CCN(C2=Nc3ccccc3Oc3ccc(Cl)cc32)CC1 [loxapine], 0.0224 ± 0.0087. With `Cc1cccc(-c2nn3c(c2-c2ccnc4ccc(C(N)=O)cc24)CCC3)n1` + CN1CCN(C2=Nc3ccccc3Oc3ccc(Cl)cc32)CC1 [loxapine] the figure was 0.0252 ± 0.0052; with `Clc1ccc(COC(Cn2ccnc2)c2ccc(Cl)cc2Cl)c(Cl)c1` (stereo not given) [miconazole (nitrate)] + CN1CCN(C2=Nc3ccccc3Oc3ccc(Cl)cc32)CC1 [loxapine], 0.0169 ± 0.005; with `CC(CN1c2ccccc2Sc2ccccc21)N(C)C` (stereo not given) [promethazine (hydrochloride)] + CN1CCN(C2=Nc3ccccc3Oc3ccc(Cl)cc32)CC1 [loxapine], 0.0219 ± 0.0024. The same measure for `CC(=O)OCC(CCn1cnc2cnc(N)nc21)COC(C)=O` [famciclovir] + CN1CCN(C2=Nc3ccccc3Oc3ccc(Cl)cc32)CC1 [loxapine]: 0.0236 ± 0.0029; for `CC[C@@H](CO)NCCN[C@@H](CC)CO` [ethambutol (dihydrochloride)] + CN1CCN(C2=Nc3ccccc3Oc3ccc(Cl)cc32)CC1 [loxapine]: 0.024 ± 0.0019; for `CC(C)Cc1ccc(C(C)C(=O)O)cc1` (stereo not given) [ibuprofen] + CN1CCN(C2=Nc3ccccc3Oc3ccc(Cl)cc32)CC1 [loxapine]: 0.0222 ± 0.0021. Take `CN(C)[C@@H]1C(O)=C(C(N)=O)C(=O)[C@@]2(O)C(O)=C3C(=O)c4c(O)cccc4[C@@](C)(O)[C@H]3C[C@@H]12` [Tetracycline (hydrochloride)] + CN1CCN(C2=Nc3ccccc3Oc3ccc(Cl)cc32)CC1 [loxapine]: the food intake stood at 0.0228 ± 0.0038. With `C#Cc1cccc(Nc2ncnc3cc(OCCOC)c(OCCOC)cc23)c1` [Erlotinib] + CN1CCN(C2=Nc3ccccc3Oc3ccc(Cl)cc32)CC1 [loxapine] the figure was 0.0212 ± 0.0034. With `CO/N=C(\C(=O)N[C@@H]1C(=O)N2C(C(=O)O)=C(CSC(=O)c3ccco3)CS[C@H]12)c1csc(N)n1` [ceftiofur (sodium)] + CN1CCN(C2=Nc3ccccc3Oc3ccc(Cl)cc32)CC1 [loxapine], the food intake came out at 0.0225 ± 0.0037.
